Assay results published in the supplement of paper PMC6555819.

Experiments:
Experiment in all cases: PBM binding z-score (relative to random genomic background probes); higher = stronger binding; sequences stand for … in GC…GCGATTGACAGCGTAGAATGAAGG
[1] = system: FXR:RXRa (NR concentration 270 nM, RXRa partner concentration 90 nM)
In short: (§1)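 Scanned fluorescence from custom Agilent 4×180K protein-binding microarrays was regression-normalized. Binding z-scores use random background probes as reference. Ligand-free nuclear receptor dimers were incubated on the arrays for 1 h and detected with antibodies against each partner (one per run).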

[2] = system: LXRa homodimer (NR concentration 270 nM)
In short: as §1

[3] = system: LXRb homodimer (NR concentration 270 nM)
In short: as §1

[4] = system: PPARa:RXRa (NR concentration 270 nM, RXRa partner concentration 90 nM)
In short: as §1

[5] = system: PPARg:RXRa (NR concentration 180 nM, RXRa partner concentration 90 nM)
In short: as §1

[6] = system: PPARg:RXRa 270nM:90nM, anti-RXR (NR concentration 270 nM, RXRa partner concentration 90 nM)
In short: as §1

[7] = system: PPARg:RXRa 30nM:10nM, anti-RXR (NR concentration 30 nM, RXRa partner concentration 10 nM)
In short: as §1

[8] = system: PPARg:RXRa 90nM:30nM, anti-RXR (NR concentration 90 nM, RXRa partner concentration 30 nM)
In short: as §1

[9] = system: PPARg:RXRa DBDmut IVT, anti-RXR (DBD mutation: RXRa K156A/R161A, NR concentration 270 nM, RXRa partner concentration 90 nM)
In short: as §1

[10] = system: PPARg:RXRa IVT, anti-PPARg (NR concentration 270 nM, RXRa partner concentration 90 nM)
In short: as §1

[11] = system: PPARg DBDmut:RXRa IVT, anti-PPARg (DBD mutation: PPARg1 K132A/R137A, NR concentration 270 nM, RXRa partner concentration 90 nM)
In short: as §1

[12] = system: PPARg DBDmut IVT, anti-PPARg (DBD mutation: PPARg1 K132A/R137A, NR concentration 270 nM)
In short: as §1

[13] = system: PPARg homodimer (NR concentration 180 nM)
In short: as §1

[14] = system: PXR:RXRa (NR concentration 270 nM, RXRa partner concentration 90 nM)
In short: as §1

[15] = system: PXR homodimer (NR concentration 270 nM)
In short: as §1

[16] = system: RARa:RXR (NR concentration 270 nM, RXRa partner concentration 90 nM)
In short: as §1

[17] = system: RARa homodimer (NR concentration 270 nM)
In short: as §1

[18] = system: RARb:RXRa (NR concentration 270 nM, RXRa partner concentration 90 nM)
In short: as §1

[19] = system: RARb homodimer (NR concentration 270 nM)
In short: as §1

Row | Sequence | PBM binding z-score [1] | PBM binding z-score [2] | PBM binding z-score [3] | PBM binding z-score [4] | PBM binding z-score [5] | PBM binding z-score [6] | PBM binding z-score [7] | PBM binding z-score [8] | PBM binding z-score [9] | PBM binding z-score [10] | PBM binding z-score [11] | PBM binding z-score [12] | PBM binding z-score [13] | PBM binding z-score [14] | PBM binding z-score [15] | PBM binding z-score [16] | PBM binding z-score [17] | PBM binding z-score [18] | PBM binding z-score [19]
1 | ATCGAAAGGTCGACCAGGTGAGTATACACCGTTT | 4.91 | 0.21 | 0.349 | 4.53 | 3.14 | 3.34 | 1.16 | 2.44 | 0.539 | 2.15 | 0.944 | 0.642 | 1.28 | 2.8 | 0.258 | 3.62 | 0.621 | 3.98 | 2.97
2 | TCTTGTAGGTCAATAGAGGTTAAGAAAGTGCGCT | 4.77 | 3.93 | 1.17 | 5.13 | 6.67 | 5.94 | 4.32 | 5.5 | 7.07 | 7.76 | 2.66 | 2.4 | 2.69 | 5.67 | 0.719 | 4.2 | 1.13 | 4.09 | 3.81
3 | CGTCAAAGTTCAACTAAGGTTACGTAAAGCACGC | 7.19 | 6.3 | 2.31 | 5.63 | 5.53 | 5.55 | 2.42 | 4.33 | 0.789 | 2.44 | 1.54 | 1.43 | 3.83 |  | 8.22 | 5.27 | 1.91 | 5.44 | 5.67
4 | TACCCTAGGTCATTCAGGGGCCAGTATAGAAAGC | 4.73 | 8.12 | 4.99 | 3.81 | 2.52 | 2.63 | 0.859 | 2.15 | 1.8 | 3.23 | -0.205 | 0.64 | 2.57 | 2.68 | 0.936 | 3.65 | 0.569 | 4.13 | 3.8
5 | TCTCGGAGGAAACGAAAGGTCAGAGCTCGACATC | 1.86 | 2.91 | -0.0498 | 3.66 | 1.74 | 3.9 | 2.92 | 3.77 | 1.21 | 0.961 | -0.0511 | -0.298 | 2.23 | 3.7 | 0.181 | 4.48 | 1.31 | 3.73 | 4.28
6 | CCTTACGGGTTACTCCAGGTTATAGCATCGGAGT | 2.01 | 5.38 | -0.167 |  | 0.504 | 0.711 | -0.136 | 0.413 | 0.986 | 0.994 | 0.298 | -0.838 | 0.398 | 2.52 | 0.558 | 1.68 | 0.599 | 1.02 | 0.561
7 | GCTGCTAGTTCAACTGATGGTCAGCTAAAGCTCG | -0.0566 | -0.53 | -0.641 |  | -0.618 | -0.212 | -0.685 | -0.415 | -0.111 | -0.512 | -0.37 | -1.33 | -0.347 | 0.398 | -0.4 | 0.418 | -1.04 | 1.62 | 1.21
8 | TATACAAGGTCAAAGGCCAGAGTACGAATGTCGA | 7.51 | 6.08 | 4.21 |  | 8.52 | 7.39 | 5.48 | 7.66 | 2.91 | 5.15 | 1.68 | 2.18 | 2.34 | 4.53 | 0.743 | 5.37 | 0.491 | 5.27 | 4.35
9 | TCTAGTTGGTCACGGAGGTCCCACACGACGGGTA | -0.177 | 0.0478 | -0.115 |  | 0.739 | 1.93 | 3.06 | 2.25 | 1.68 | 2.31 | 0.993 | 1.03 | 0.373 | 0.138 | -0.319 | 0.243 | 0.299 | 1.57 | 1.32
10 | AATACAGGGTGACTAGGCCAGAGTAGGTACGAAT | 0.201 | 0.00715 | -0.0758 |  | 2.6 | 2.06 | 0.461 | 1.08 | 2.23 | 3.48 | 1.24 | 0.872 | 0.246 | 0.11 | 0.336 | 0.341 | 0.259 | 0.856 | 0.729
11 | TACCCTAGGTCATTGGGCCAGTATAGTACGCATC | 4.66 | 8.18 | 3.83 |  | 4.27 | 4.04 | 1.23 | 2.96 | 3.2 | 4.36 | 0.464 | 0.484 | 1.89 | 1.94 | 0.578 | 2.56 | 0.228 | 3.87 | 3.25
12 | TCTTGTAGATCGATAGAGGTTAAGAAAGTGCGCT | 0.392 | -0.317 | -0.0814 |  | -0.159 | 1.66 | 2.48 | 1.93 | 0.891 | 0.198 | 0.295 | 0.641 | 0.199 | 2.67 | 0.241 | 1.23 | 0.262 | 0.661 | 0.946
13 | CGAACTAGGTCATTGACAGGACAATGAATAGTAA | 4.51 | 0.605 | -0.0587 |  | 7.97 | 6.6 | 3.9 | 5.84 | 8.11 | 8.41 | 3.96 | 1.94 | 1.77 | 2.07 | 0.487 | 2.45 | 0.188 | 3.77 | 2.88
14 | CGTCCAAGGTCATATGAGGTCAGTGAAGACAGAT | 7.7 | 6.17 | 2.22 |  | 4.87 | 5.72 | 2.34 | 4.36 | 3.46 | 3.84 | 0.668 | 0.114 | 4.65 | 7.23 | 9.26 | 6.07 | 2.7 | 5.34 | 5.47
15 | TCTCGGAGGACACAAAGGTCAGAGCTTTCCAGAG | 3.05 | 2.17 | -0.2 |  | 3.27 | 4.43 | 3.16 | 4.07 | 1.57 | 2.39 | -0.467 | -0.672 | 2.65 | 4.46 | 3.76 | 4.59 | 1.37 | 4.22 | 4.77
